About 79,000 compounds went through this panel and 15% of them were active in at least one assay; those are over-represented in the sample as a whole. Values without a mark were called inactive. Active and inactive are the calls of the source. Rule as the data show it: active = growth inhibition above about 70%; inactive = the rest.
Legend:
[1] = NCI Yeast Anticancer Drug Screen. Data for the rad52 strain (AID 147);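 also: 0% = growth of vehicle-treated control cultures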; details: S. cerevisiae rad52 mutant growth inhibition, stronger effect = higher value
Summary of the method: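 Vehicle-treated cultures served as the reference for growth inhibition of compound-exposed yeast bearing a DNA repair mutation.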

[2] = NCI Yeast Anticancer Drug Screen. Data for the wt1 strain (AID 149);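 also: 0% = growth of vehicle-treated wt1 cultures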; details: S. cerevisiae wt1 strain (SPY 50644) growth inhibition, stronger effect = higher value
Summary of the method: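 Readout: yeast growth inhibition, normalised to vehicle controls, in the wt1 strain exposed to test compounds.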

[3] = NCI Yeast Anticancer Drug Screen. Data for the rad50EPP+ strain (AID 151);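 also: 0% = growth of vehicle-treated control cultures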; details: S. cerevisiae rad50 mutant strain, stronger effect = higher value
Summary of the method: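 In this screen, rad50EPP+ yeast were exposed to compounds. Growth inhibition was scored against vehicle-treated controls.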

[4] = NCI Yeast Anticancer Drug Screen. Data for the mgt1 strain (AID 153); details: S. cerevisiae mgt1 mutant growth inhibition, stronger effect = higher value
Summary of the method: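 mgt1 strain exposed; growth vs vehicle control recorded as inhibition.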

[5] = NCI Yeast Anticancer Drug Screen. Data for the rad50 strain (AID 155);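 also: 0% = growth of vehicle-only cultures of the same strain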; details: S. cerevisiae rad50 strain growth inhibition, stronger effect = higher value
Summary of the method: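 Compounds were tested on a yeast strain with an engineered DNA damage repair alteration; the reported value is growth inhibition normalised to vehicle treatment.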

[6] = NCI Yeast Anticancer Drug Screen. Data for the mec2-1 strain (AID 157); details: S. cerevisiae mec2-1 strain, stronger effect = higher value
Summary of the method: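 Vehicle-treated cultures served as reference for growth inhibition of compound-exposed mec2-1 yeast.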

[7] = NCI Yeast Anticancer Drug Screen. Data for the rad14 strain (AID 159);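 also: 0% = growth of vehicle-treated control cultures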; details: S. cerevisiae rad14 strain growth inhibition, stronger effect = higher value
Summary of the method: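 Compound-treated yeast with a defined DNA-repair lesion; growth inhibition normalised to vehicle-treated cultures.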

[8] = NCI Yeast Anticancer Drug Screen. Data for the sgs1 mgt1 strain (AID 161);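 also: 0% = growth of cultures given vehicle only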; details: S. cerevisiae sgs1 mgt1 strain, stronger effect = higher value
Summary of the method: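 Read-out: growth inhibition vs vehicle controls. Cells: mutant yeast strain deficient in DNA damage repair.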

[9] = NCI Yeast Anticancer Drug Screen. Data for the CLN2oe strain (AID 163);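 also: 0% = growth of vehicle-only control cultures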; details: S. cerevisiae CLN2oe strain, stronger effect = higher value
Summary of the method: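 Inhibition relative to vehicle-treated yeast is reported. Cells: strain with genetic alteration in cell-cycle control, grown with compound.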

[10] = NCI Yeast Anticancer Drug Screen. Data for the cln2 rad14 strain (AID 165);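 also: 0% = growth equal to vehicle treated cultures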; details: S. cerevisiae cln2 rad14 strain, stronger effect = higher value
Summary of the method: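 Each compound was tested on cln2 rad14 yeast. Inhibition of growth was calculated against vehicle-exposed controls.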

[11] = NCI Yeast Anticancer Drug Screen. Data for the bub3 strain (AID 167); details: S. cerevisiae bub3 mutant strain, stronger effect = higher value
Summary of the method: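 Growth of a checkpoint-deficient yeast mutant is measured after compound exposure. Values represent inhibition relative to vehicle.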

[12] = NCI Yeast Anticancer Drug Screen. Data for the wt2 strain (AID 169);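 also: 0% = growth of vehicle-treated yeast cultures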; details: S. cerevisiae wt2 strain growth inhibition, stronger effect = higher value
Summary of the method: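 Inhibition of yeast growth was determined after compound treatment, normalised to controls receiving only vehicle.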

[13] = NCI Yeast Anticancer Drug Screen. Data for the mlh1 strain (AID 171);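 also: 0% = growth of vehicle-treated control cultures of the same strain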; details: S. cerevisiae mlh1 strain growth inhibition, stronger effect = higher value
Summary of the method: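 Vehicle-normalised growth inhibition of a repair- or checkpoint-altered yeast strain following compound treatment.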

[14] = NCI Yeast Anticancer Drug Screen. Data for the sgs1 strain (AID 173);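 also: 0% = growth of vehicle-only control cultures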; details: S. cerevisiae sgs1 mutant, stronger effect = higher value
Summary of the method: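 Screen format: yeast with repair or checkpoint alterations, compound exposure, growth read relative to vehicle.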

[15] = NCI Yeast Anticancer Drug Screen. Data for the mlh1 rad18 strain (AID 175); details: S. cerevisiae mlh1 rad18 strain growth inhibition, stronger effect = higher value
Summary of the method: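 Vehicle-treated cultures served as the reference for growth inhibition in a yeast strain carrying DNA damage repair alterations exposed to each compound.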

[16] = NCI Yeast Anticancer Drug Screen. Data for the rad18 strain (AID 177); details: S. cerevisiae rad18 mutant growth inhibition, stronger effect = higher value
Summary of the method: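 Test articles were incubated with altered yeast defective in DNA damage repair. Results are given as inhibition of growth versus vehicle.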

[17] = at 5.0 µM (retest, dose inferred, filed as 0.5)
[18] = at 50.0 µM (retest, dose inferred, filed as 5.0)

SMILES: Cc1ccc(S(=O)(=O)NCCSS(=O)(=O)c2ccc(C)cc2)cc1
- growth inhibition ([1]; at 1.2 µM): 18%
- growth inhibition ([1]; at 3.7 µM): 31%
- growth inhibition ([1]; at 11.0 µM): 38%
- growth inhibition ([1]; at 33.0 µM): 98% (active)
- growth inhibition ([1]; at 100.0 µM): 95% (active)
- growth inhibition ([2]; at 1.2 µM): 6%
- growth inhibition ([2]; at 3.7 µM): 8%
- growth inhibition ([2]; at 11.0 µM): 28%
- growth inhibition ([2]; at 33.0 µM): 99% (active)
- growth inhibition ([2]; at 100.0 µM): 95% (active)
- growth inhibition ([3]; at 1.2 µM): -14%
- growth inhibition ([3]; at 3.7 µM): 6%
- growth inhibition ([3]; at 11.0 µM): 64%
- growth inhibition ([3]; at 33.0 µM): 91% (active)
- growth inhibition ([3]; at 100.0 µM): 96% (active)
- growth inhibition ([4]; at 1.2 µM): -13%
- growth inhibition ([4]; at 3.7 µM): -8%
- growth inhibition ([4]; at 11.0 µM): 3%
- growth inhibition ([4]; at 33.0 µM): 98% (active)
- growth inhibition ([4]; at 100.0 µM): 94% (active)
- growth inhibition ([5]; at 1.2 µM): 9%
- growth inhibition ([5]; at 3.7 µM): 6%
- growth inhibition [5, 17]: 36%
- growth inhibition ([5]; at 11.0 µM): 17%
- growth inhibition ([5]; at 33.0 µM): 98% (active)
- growth inhibition [5, 18]: 95% (active)
- growth inhibition ([5]; at 50.0 µM): 88.7% (active)
- growth inhibition ([5]; at 100.0 µM): 93% (active)
- growth inhibition ([6]; at 1.2 µM): -2%
- growth inhibition ([6]; at 3.7 µM): -13%
- growth inhibition [6, 17]: -24%
- growth inhibition ([6]; at 11.0 µM): 7%
- growth inhibition ([6]; at 33.0 µM): 98% (active)
- growth inhibition [6, 18]: 96% (active)
- growth inhibition ([6]; at 50.0 µM): 93% (active)
- growth inhibition ([6]; at 100.0 µM): 96% (active)
- growth inhibition ([7]; at 1.2 µM): -10%
- growth inhibition ([7]; at 3.7 µM): -15%
- growth inhibition ([7]; at 11.0 µM): -6%
- growth inhibition ([7]; at 33.0 µM): 98% (active)
- growth inhibition ([7]; at 100.0 µM): 92% (active)
- growth inhibition [8, 17]: 7%
- growth inhibition [8, 18]: 95% (active)
- growth inhibition ([8]; at 50.0 µM): 91% (active)
- growth inhibition ([9]; at 1.2 µM): -29%
- growth inhibition ([9]; at 3.7 µM): -16%
- growth inhibition ([9]; at 11.0 µM): -6%
- growth inhibition ([9]; at 33.0 µM): 96% (active)
- growth inhibition ([9]; at 100.0 µM): 93% (active)
- growth inhibition [10, 17]: 20%
- growth inhibition [10, 18]: 96% (active)
- growth inhibition ([10]; at 50.0 µM): 87.2% (active)
- growth inhibition ([11]; at 1.2 µM): -14%
- growth inhibition ([11]; at 3.7 µM): -29%
- growth inhibition [11, 17]: 30%
- growth inhibition ([11]; at 11.0 µM): -4%
- growth inhibition ([11]; at 33.0 µM): 98% (active)
- growth inhibition [11, 18]: 97% (active)
- growth inhibition ([11]; at 50.0 µM): 88.8% (active)
- growth inhibition ([11]; at 100.0 µM): 94% (active)
- growth inhibition ([12]; at 1.2 µM): -14%
- growth inhibition ([12]; at 3.7 µM): -17%
- growth inhibition ([12]; at 11.0 µM): -1%
- growth inhibition ([12]; at 33.0 µM): 97% (active)
- growth inhibition ([12]; at 100.0 µM): 94% (active)
- growth inhibition ([13]; at 1.2 µM): -27%
- growth inhibition ([13]; at 3.7 µM): -34%
- growth inhibition ([13]; at 11.0 µM): -14%
- growth inhibition ([13]; at 33.0 µM): 98% (active)
- growth inhibition ([13]; at 100.0 µM): 94% (active)
- growth inhibition ([14]; at 1.2 µM): 20%
- growth inhibition ([14]; at 3.7 µM): 21%
- growth inhibition ([14]; at 11.0 µM): 45%
- growth inhibition ([14]; at 33.0 µM): 99% (active)
- growth inhibition ([14]; at 100.0 µM): 96% (active)
- growth inhibition [15, 17]: 10%
- growth inhibition [15, 18]: 95% (active)
- growth inhibition ([15]; at 50.0 µM): 88.7% (active)
- growth inhibition ([16]; at 1.2 µM): -2%
- growth inhibition ([16]; at 3.7 µM): 6%
- growth inhibition ([16]; at 11.0 µM): 12%
- growth inhibition ([16]; at 33.0 µM): 99% (active)
- growth inhibition ([16]; at 100.0 µM): 94% (active)

SMILES: NNC(=O)CCc1ccc2ccc3ccccc3c2c1
- growth inhibition ([1]; at 1.2 µM): -1%
- growth inhibition ([1]; at 3.7 µM): -3%
- growth inhibition ([1]; at 11.0 µM): 1%
- growth inhibition ([1]; at 33.0 µM): 13%
- growth inhibition ([1]; at 100.0 µM): 52%
- growth inhibition ([2]; at 1.2 µM): 1%
- growth inhibition ([2]; at 3.7 µM): 3%
- growth inhibition ([2]; at 11.0 µM): 3%
- growth inhibition ([2]; at 33.0 µM): 3%
- growth inhibition ([2]; at 100.0 µM): 18%
- growth inhibition ([3]; at 1.2 µM): 2%
- growth inhibition ([3]; at 3.7 µM): 4%
- growth inhibition ([3]; at 11.0 µM): 15%
- growth inhibition ([3]; at 33.0 µM): 34%
- growth inhibition ([3]; at 100.0 µM): 58%
- growth inhibition ([4]; at 1.2 µM): -2%
- growth inhibition ([4]; at 3.7 µM): -3%
- growth inhibition ([4]; at 11.0 µM): -5%
- growth inhibition ([4]; at 33.0 µM): -4%
- growth inhibition ([4]; at 100.0 µM): 23%
- growth inhibition ([5]; at 1.2 µM): 0%
- growth inhibition ([5]; at 3.7 µM): -4%
- growth inhibition [5, 17]: -13%
- growth inhibition ([5]; at 11.0 µM): 9%
- growth inhibition ([5]; at 33.0 µM): 7%
- growth inhibition [5, 18]: 7%
- growth inhibition ([5]; at 50.0 µM): 28.1%
- growth inhibition ([5]; at 100.0 µM): 58%
- growth inhibition ([6]; at 1.2 µM): -1%
- growth inhibition ([6]; at 3.7 µM): -1%
- growth inhibition [6, 17]: -1%
- growth inhibition ([6]; at 11.0 µM): 0%
- growth inhibition ([6]; at 33.0 µM): 2%
- growth inhibition [6, 18]: 2%
- growth inhibition ([6]; at 50.0 µM): -10.2%
- growth inhibition ([6]; at 100.0 µM): 50%
- growth inhibition ([7]; at 1.2 µM): -4%
- growth inhibition ([7]; at 3.7 µM): -2%
- growth inhibition ([7]; at 11.0 µM): -3%
- growth inhibition ([7]; at 33.0 µM): -4%
- growth inhibition ([7]; at 100.0 µM): 40%
- growth inhibition [8, 17]: -6%
- growth inhibition [8, 18]: -14%
- growth inhibition ([8]; at 50.0 µM): 20.1%
- growth inhibition ([9]; at 1.2 µM): -10%
- growth inhibition ([9]; at 3.7 µM): -15%
- growth inhibition ([9]; at 11.0 µM): -17%
- growth inhibition ([9]; at 33.0 µM): -3%
- growth inhibition ([9]; at 100.0 µM): 60%
- growth inhibition [10, 17]: -28%
- growth inhibition [10, 18]: -15%
- growth inhibition ([10]; at 50.0 µM): 24.6%
- growth inhibition ([11]; at 1.2 µM): -8%
- growth inhibition ([11]; at 3.7 µM): -4%
- growth inhibition [11, 17]: -11%
- growth inhibition ([11]; at 11.0 µM): -33%
- growth inhibition ([11]; at 33.0 µM): 19%
- growth inhibition [11, 18]: 54%
- growth inhibition ([11]; at 50.0 µM): 37.2%
- growth inhibition ([11]; at 100.0 µM): 58%
- growth inhibition ([12]; at 1.2 µM): -1%
- growth inhibition ([12]; at 3.7 µM): -1%
- growth inhibition ([12]; at 11.0 µM): 2%
- growth inhibition ([12]; at 33.0 µM): 6%
- growth inhibition ([12]; at 100.0 µM): 32%
- growth inhibition ([13]; at 1.2 µM): 6%
- growth inhibition ([13]; at 3.7 µM): 3%
- growth inhibition ([13]; at 11.0 µM): 5%
- growth inhibition ([13]; at 33.0 µM): 9%
- growth inhibition ([13]; at 100.0 µM): 48%
- growth inhibition ([14]; at 1.2 µM): 6%
- growth inhibition ([14]; at 3.7 µM): 8%
- growth inhibition ([14]; at 11.0 µM): 17%
- growth inhibition ([14]; at 33.0 µM): 22%
- growth inhibition ([14]; at 100.0 µM): 52%
- growth inhibition [15, 17]: -10%
- growth inhibition [15, 18]: 22%
- growth inhibition ([15]; at 50.0 µM): 71.3% (active)
- growth inhibition ([16]; at 1.2 µM): 17%
- growth inhibition ([16]; at 3.7 µM): 15%
- growth inhibition ([16]; at 11.0 µM): -8%
- growth inhibition ([16]; at 33.0 µM): 38%
- growth inhibition ([16]; at 100.0 µM): 66%
